Results on 21 compounds are retold here after PubChem BioAssay.

The nature of assay [1]: antimalarial activity against Dd2 strain (AID 2302;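 active means growth inhibition above 50% at the single 2 µM test dose, taken to imply half-maximal potency below 2 µM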;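 further: 0% = DMSO untreated growth and 100% = chloroquine plus artemisinin killed control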). The settings on record: P. falciparum Dd2 in RBCs, LDH growth readout, 72 h; at 2 µM; hits give high values.
The nature of assay [2]: human hepatoma cell viability loss – ATP luminescence, cytotoxicity control for P. falciparum antimalarial project, primary screen (AID 2303;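 active means inhibition above 50%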;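 further: 0% = DMSO wells and 100% = digitonin-killed cells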). The settings on record: HepG2 viability, 24-48 h, at 10 µM, hits give high values.
Assay [3] has as its target L-lactate dehydrogenase (Plasmodium falciparum (isolate CDC / Honduras)) (UniProt Q27743). The experiment in a line: PfLDH activity inhibition – cell lysate, 3D7 strain, counter-screen for P. falciparum growth inhibition project (AID 2304).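 Further: 0% = vehicle and 100% = reference inhibitor.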 The settings on record: P. falciparum 3D7 crude extract, LDH APAD/NBT absorbance; at 2 µM; hits give high values. On the technique in general: Counterscreens check selectivity or assay interference.

Assay [4] in a line: inhibition of 3D7 malaria parasite growth – strain 3D7 (AID 2306).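 Further: 0% = DMSO wells and 100% = chloroquine plus artemisinin control wells.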 The settings on record: P. falciparum 3D7 erythrocytic growth, LDH absorbance, 72 h; at 2 µM; hits give high values.
Assay [5] deals with Calcium-dependent protein kinase 1 (Plasmodium falciparum (isolate 3D7)) (UniProt P62344). Description: PfCDPK1 kinase inhibitors, biochemical, TCAMS library (AID 1159585; cut-off not given, nearly all actives have IC50 up to about 0.98 µM;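 further: inhibitors leave more ATP so luminescence rises with inhibition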). Conditions: recombinant PfCDPK1, Kinase-Glo ATP depletion luminescence. In general terms: In Kinase-Glo more light means more ATP remaining.
The target of assay [6] is Plasmodium falciparum protein kinase 6 (PK6, PF3D7_1337100) (UniProt Q8IDW1). The experiment in a line: PfPK6 kinase inhibitors, biochemical, TCAMS library (AID 1159586). The settings on record: recombinant PfPK6, Kinase-Glo ATP depletion luminescence.
Assay [7] deals with Protein kinase 7 (PK7), Plasmodium falciparum 3D7 (PF3D7_0213400) (UniProt Q7YTF7). Description: inhibition of Plasmodium PK7 catalytic activity – biochemical, TCAMS antimalarial set, Kinase-Glo luminescence (AID 1159587). Conditions: recombinant PfPK7, Kinase-Glo ATP depletion luminescence.
The target in assay [8] is Calcium-dependent protein kinase 4 (Plasmodium falciparum (isolate 3D7)) (UniProt Q8IBS5). Description: PfCDPK4 kinase inhibitors, biochemical, TCAMS library (AID 1159588; cut-off not given, nearly all actives have IC50 up to about 0.91 µM). Conditions: recombinant PfCDPK4, Kinase-Glo ATP depletion luminescence.

Molecules are shown by their SMILES. A number with no mark means an inactive call. For part of these data: Results with a measured potency or affinity are listed apart. Calls of active or inactive are those of the source. Unless noted, how the calls were made is not given here.

Sequence of Calcium-dependent protein kinase 4 (Plasmodium falciparum (isolate 3D7)) (Q8IBS5 whole entry, looked up): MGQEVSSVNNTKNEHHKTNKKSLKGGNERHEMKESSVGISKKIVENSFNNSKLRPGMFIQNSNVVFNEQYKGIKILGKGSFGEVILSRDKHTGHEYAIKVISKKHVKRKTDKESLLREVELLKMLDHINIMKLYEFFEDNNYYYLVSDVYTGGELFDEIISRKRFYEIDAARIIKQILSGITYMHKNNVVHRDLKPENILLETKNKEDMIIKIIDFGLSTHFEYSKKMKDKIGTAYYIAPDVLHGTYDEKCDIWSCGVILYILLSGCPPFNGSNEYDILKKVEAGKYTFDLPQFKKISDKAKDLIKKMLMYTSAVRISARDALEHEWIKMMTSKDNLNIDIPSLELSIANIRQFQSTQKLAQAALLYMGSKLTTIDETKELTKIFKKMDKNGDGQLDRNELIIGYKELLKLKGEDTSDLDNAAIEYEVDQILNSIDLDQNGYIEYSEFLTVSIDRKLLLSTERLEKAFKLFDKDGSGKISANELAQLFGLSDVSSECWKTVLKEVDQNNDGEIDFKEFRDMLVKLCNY
Sequence of Protein kinase 7 (PK7), Plasmodium falciparum 3D7 (PF3D7_0213400) (Q7YTF7 1-343): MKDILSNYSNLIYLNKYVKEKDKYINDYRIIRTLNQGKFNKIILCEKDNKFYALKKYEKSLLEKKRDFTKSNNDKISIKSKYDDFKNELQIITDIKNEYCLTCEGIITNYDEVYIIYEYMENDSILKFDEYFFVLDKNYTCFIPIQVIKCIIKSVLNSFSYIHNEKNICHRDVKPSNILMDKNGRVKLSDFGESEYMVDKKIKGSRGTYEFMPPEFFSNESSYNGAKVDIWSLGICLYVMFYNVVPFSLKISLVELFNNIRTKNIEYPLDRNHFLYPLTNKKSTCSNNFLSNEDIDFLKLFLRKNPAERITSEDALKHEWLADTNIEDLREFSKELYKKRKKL
Sequence of Calcium-dependent protein kinase 1 (Plasmodium falciparum (isolate 3D7)) (P62344 whole entry, looked up): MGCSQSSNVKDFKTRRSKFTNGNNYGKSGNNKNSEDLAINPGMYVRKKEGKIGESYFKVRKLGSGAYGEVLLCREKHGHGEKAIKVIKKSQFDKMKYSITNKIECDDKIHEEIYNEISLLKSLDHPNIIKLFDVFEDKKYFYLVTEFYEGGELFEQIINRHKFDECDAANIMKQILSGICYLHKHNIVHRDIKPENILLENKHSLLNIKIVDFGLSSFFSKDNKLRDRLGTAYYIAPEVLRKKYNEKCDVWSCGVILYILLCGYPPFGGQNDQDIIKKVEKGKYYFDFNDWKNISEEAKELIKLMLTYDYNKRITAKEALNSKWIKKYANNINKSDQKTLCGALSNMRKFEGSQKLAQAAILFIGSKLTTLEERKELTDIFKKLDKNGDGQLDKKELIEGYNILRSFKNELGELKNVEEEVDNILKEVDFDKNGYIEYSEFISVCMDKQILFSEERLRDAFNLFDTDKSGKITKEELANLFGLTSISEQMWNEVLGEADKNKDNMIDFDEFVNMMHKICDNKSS
Sequence of L-lactate dehydrogenase (Plasmodium falciparum (isolate CDC / Honduras)) (Q27743 whole entry, looked up): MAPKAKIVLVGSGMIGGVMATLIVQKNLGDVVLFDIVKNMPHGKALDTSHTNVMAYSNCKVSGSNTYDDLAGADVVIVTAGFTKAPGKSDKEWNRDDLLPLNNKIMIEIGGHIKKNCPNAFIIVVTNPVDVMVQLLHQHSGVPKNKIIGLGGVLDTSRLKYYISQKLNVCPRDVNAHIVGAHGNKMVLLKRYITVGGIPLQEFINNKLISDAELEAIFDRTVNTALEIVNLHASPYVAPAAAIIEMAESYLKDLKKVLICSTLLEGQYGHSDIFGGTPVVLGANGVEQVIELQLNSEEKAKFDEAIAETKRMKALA
Sequence of Plasmodium falciparum protein kinase 6 (PK6, PF3D7_1337100) (Q8IDW1 1-305): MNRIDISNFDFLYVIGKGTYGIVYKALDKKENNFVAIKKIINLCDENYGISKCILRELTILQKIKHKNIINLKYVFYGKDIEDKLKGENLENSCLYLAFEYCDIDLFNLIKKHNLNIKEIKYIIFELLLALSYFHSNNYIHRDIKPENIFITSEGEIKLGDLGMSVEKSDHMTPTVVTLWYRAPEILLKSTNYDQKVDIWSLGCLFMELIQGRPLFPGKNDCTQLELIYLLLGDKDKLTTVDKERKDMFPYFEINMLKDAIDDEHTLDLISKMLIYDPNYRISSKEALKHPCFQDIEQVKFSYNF

In general, inhibition refers to the relative decrease from the control value, in per cent. Turning to `OC(CNc1ccnc(Nc2ccc(Cl)cc2)n1)c1ccc(C(F)(F)F)cc1` (stereo not drawn), the results for the growth inhibition in assay [1] and in assay [4] were 94% (active) and 101% (active), respectively. Further, the inhibition was -2% in assay [2] and -6% in assay [3]. For the same compound, the result in assay [5], in assay [6], in assay [7] and in assay [8] was inactive.
For `COc1ccc2nccc([C@@H](O)CN3CCC(NCc4ccc5cccc(O)c5n4)CC3)c2c1`, the growth inhibition in assay [1] was 40%; in assay [4] it was 93% (active). Further, the inhibition in assay [2] is 10%; in assay [3], 1%. Besides, the outcome in assay [5], in assay [6], in assay [7] and in assay [8] was inactive.
Regarding `O=C1COC2(CN1C1CCN(Cc3ccc(O)c(Cl)c3)C1)c1ccccc1-c1ccccc12` (stereo not drawn), the values for the growth inhibition in assay [1] and in assay [4] were 63% (active) and 93% (active), respectively. In addition, the figures for the inhibition in assay [2] and in assay [3] were 5% and 3%, respectively. Further, the outcome in assay [5], in assay [6], in assay [7] and in assay [8] was inactive.
Turning to `O=C(Nc1ccc(OC2CCN(Cc3ccc(F)cc3)C2)c(Cl)c1)c1cccs1` (stereo not drawn), the growth inhibition in assay [1] is 97% (active); in assay [4], 98% (active). Also, the inhibition in assay [2] is 21%; in assay [3] it was 2%. In addition, the outcome in assay [5], in assay [6], in assay [7] and in assay [8] was inactive.
For `CSc1ccccc1NC(=S)NC1CCN(CCCCCNC(=O)/C=C/c2ccc(Cl)c(Cl)c2)CC1`, the growth inhibition in assay [1] is 27%; in assay [4] it was 98% (active). The inhibition is 19% in assay [2] and 4% in assay [3]. For the same compound, the outcome in assay [5], in assay [6], in assay [7] and in assay [8] was inactive.
With `Cc1cc(C)c(NC(=O)N2CCCN(CCCCCNC(=O)/C=C/c3ccc(Cl)c(Cl)c3)CC2)c(C)c1`, the growth inhibition in assay [1] was -1%; in assay [4], 91% (active). In addition, the inhibition was 12% in assay [2] and 3% in assay [3]. In addition, the result in assay [5], in assay [6], in assay [7] and in assay [8] was inactive.
Consider `CC(Oc1ccc(C(=O)c2ccc(F)cc2)cc1)C(=O)N1CCc2ccccc21` (stereo not drawn), for which the growth inhibition in assay [1] and in assay [4] was 95% (active) each time. In addition, the inhibition is 9% in assay [2] and 1% in assay [3]. In addition, the result in assay [5], in assay [6], in assay [7] and in assay [8] was inactive.
In the case of `Cc1cc(C(=O)Nc2ccc3c(c2)CCN3C2CCN(Cc3ccc(F)cc3Cl)C2)no1` (stereo not drawn), the figures for the growth inhibition in assay [1] and in assay [4] were 96% (active) and 95% (active), respectively. For the same compound, the inhibition in assay [2] is 7%; in assay [3], 1%. In addition, the outcome in assay [5], in assay [6], in assay [7] and in assay [8] was inactive.
For `CCN(CC)CCCC(C)Nc1c2ccccc2nc2ccc3ccccc3c12` (stereo not drawn), the growth inhibition is 89% (active) in assay [1] and 100% (active) in assay [4]. Further, the results for the inhibition in assay [2] and in assay [3] were 24% and 1%, respectively. The outcome in assay [5], in assay [6], in assay [7] and in assay [8] was inactive.
As to `CN(C)Cc1ccc(-c2cccc(NC(=O)c3ccc(Cl)cc3)c2)cc1`, the growth inhibition in assay [1] is 13%; in assay [4], 94% (active). Moreover, the inhibition in assay [2] is 24%; in assay [3] it was 3%. Besides, the result in assay [5], in assay [6], in assay [7] and in assay [8] was inactive.
Regarding `O=C(/C=C/c1ccc(Cl)c(Cl)c1)NCCCCCN1CCC(c2cn[nH]c2-c2ccccc2)CC1`, the growth inhibition was -2% in assay [1] and 85% (active) in assay [4]. Moreover, the results for the inhibition in assay [2] and in assay [3] were 28% and -2%, respectively. In addition, the result in assay [5], in assay [6], in assay [7] and in assay [8] was inactive.
For the compound `CCC(C)NCc1c(O)ccc2c(CNC(C)CC)c(O)ccc12` (stereo not drawn), the growth inhibition in assay [1] is 31%; in assay [4], 100% (active). In addition, the values for the inhibition in assay [2] and in assay [3] were 14% and 2%, respectively. For the same compound, the outcome in assay [5], in assay [6], in assay [7] and in assay [8] was inactive.
For `CC(C)c1cn2c3c(cc(C(=O)N[C@@H](Cc4ccccc4)[C@H](O)CNC4CCOCC4)cc13)N(C)S(=O)(=O)CC2`, the growth inhibition in assay [1] is 99% (active); in assay [4], 98% (active). Also, the inhibition in assay [2] was 9%; in assay [3], -6%. For the same compound, the result in assay [5], in assay [6], in assay [7] and in assay [8] was inactive.
Regarding `Cc1cccc2[nH]c(-c3cccc(-c4ccc(CNCc5cnn(-c6ccccc6)n5)cc4)c3)nc12`, the growth inhibition in assay [1] was 66% (active); in assay [4], 102% (active). Besides, the inhibition is 20% in assay [2] and -4% in assay [3]. Besides, the result in assay [5], in assay [6], in assay [7] and in assay [8] was inactive.
On to `CCCCN(C)CC#Cc1ccc(-c2ccc3[nH]c(C)c(Br)c(=O)c3c2)cn1`, for which the growth inhibition in assay [1] is 93% (active); in assay [4], 98% (active). For the same compound, the results for the inhibition in assay [2] and in assay [3] were 3% and -3%, respectively. The outcome in assay [5], in assay [6], in assay [7] and in assay [8] was inactive.
Regarding `CCOC(=O)c1c[nH]c2c(sc3cc(OC)ccc32)c1=O`, the figures for the growth inhibition in assay [1] and in assay [4] were 93% (active) and 96% (active), respectively. Further, the figures for the inhibition in assay [2] and in assay [3] were -6% and 3%, respectively. Also, the result in assay [5], in assay [6], in assay [7] and in assay [8] was inactive.
Regarding `CCC(O)c1ccc(Br)cc1NC(=O)c1cccc(Cl)c1` (stereo not drawn), the growth inhibition in assay [1] was 52% (active); in assay [4] it was 80% (active). For the same compound, the figures for the inhibition in assay [2] and in assay [3] were -3% and -5%, respectively. Moreover, the result in assay [5], in assay [6], in assay [7] and in assay [8] was inactive.
Consider `CC(=O)N1N=C(c2cccs2)Sc2c1nc(-c1ccc(Cl)cc1)n2C(C)=O`, for which the values for the growth inhibition in assay [1] and in assay [4] were 93% (active) and 99% (active), respectively. Besides, the inhibition in assay [2] was 3%; in assay [3], 0%. For the same compound, the result in assay [5], in assay [6], in assay [7] and in assay [8] was inactive.
Turning to `NC1CCN(Cc2ccc(-c3ccc(-c4nc5ccc(F)cc5[nH]4)s3)cc2)C1` (stereo not drawn), the growth inhibition in assay [1] is 98% (active); in assay [4], 100% (active). Further, the inhibition in assay [2] is 32%; in assay [3], 3%. In addition, the outcome in assay [5], in assay [6], in assay [7] and in assay [8] was inactive.
As for `COc1ccc(NC(=O)Nc2ccc(C)c(-c3ccc(C(=O)Nc4ccncc4)cc3)c2)cc1`, the values for the growth inhibition in assay [1] and in assay [4] were 50% (active) and 99% (active), respectively. Also, the inhibition is 39% in assay [2] and 4% in assay [3]. Besides, the result in assay [5], in assay [6], in assay [7] and in assay [8] was inactive.
As to `Clc1ccc2c(N3CCN(CCN4CCN(c5ccnc6cc(Cl)ccc56)CC4)CC3)ccnc2c1`, the growth inhibition in assay [1] is 100% (active); in assay [4], 99% (active). For the same compound, the inhibition was 10% in assay [2] and 1% in assay [3]. For the same compound, the result in assay [5], in assay [6], in assay [7] and in assay [8] was inactive.
